Source: PubChem BioAssay (Tox21)
Results filed as inconclusive are left out. Active and inactive are the calls of the source. Unless noted, calls come from the whole dose curve; as a rule, active = well fitted curve in the direction sought with a large enough effect in the repeat runs; inconclusive = weak or mixed curves; inactive = no such curve, though single readings can be large; an effect the other way counts as inactive or inconclusive.

Key:
[1] = target: Thyrotropin-releasing hormone receptor (Homo sapiens) (UniProt P34981); assay: qHTS assay to identify small molecule agonists of the thyrotropin-releasing hormone receptor (TRHR) signaling pathway (AID 1346891; calls by dose curve;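 note: HEK293 cells expressing TRHR with calcium dye readout; series mostly up to about 58 µM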)
Summary of the method: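 HEK293/TRHR cells, 1500 per well, 18 h 37 °C; Ca dye 2 h 37 °C; pin-tool compound addition (agonist mode); kinetic fluorescence 3 min, 1 s reads; 15 concentrations, triplicate.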

[2] = Caspase-3/7 induction in HepG2 cells by small molecules, qHTS assay (AID 1346978); note: nearly all actives have a fitted effect of over 15% in size
Summary of the method: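 Caspase-3/7 induction was measured by Caspase-Glo 3/7 luminescence (30 min, room temperature) after a 17 hr compound exposure of wild-type HepG2 cells seeded at 2,000 per well and pre-incubated 5 hr.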

[3] = Caspase-3/7 induction in CHO-K1 cells by small molecules, qHTS cell viability counter screen (AID 1346979); note: nearly all actives have a fitted effect of over 35% in size; note: potency is the fitted concentration of half-maximal effect
Summary of the method: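 CHO-K1 wt, 1,500 cells/well; 5hr pre-incubation 37C/5% CO2; compound pin transfer (DMSO); 16hr exposure; CellTiter-Fluor added, 1hr, fluorescence read.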

[4] = Caspase-3/7 induction in CHO-K1 cells by small molecules, qHTS assay (AID 1346980); note: nearly all actives have a fitted effect of over 15% in size
Summary of the method: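 Luminescent Caspase-Glo 3/7 read (30min, room temperature) quantified apoptosis induction. Cells were wild-type CHO-K1, treated with compound for 17hr at 37 C and 5% CO2.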

[5] = Caspase-3/7 induction in HepG2 cells by small molecules, qHTS cell viability counter screen (AID 1346981); note: nearly all actives have a fitted effect of over 30% in size; note: potency is the fitted concentration of half-maximal effect
Summary of the method: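 In this quantitative HTS counter screen, compounds delivered in DMSO were left on unmodified HepG2 cells for 16 hr at 37 C. Viability was then determined fluorometrically with CellTiter-Fluor, in parallel with caspase-3/7 induction in the same wells.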

[6] = target: Nuclear receptor subfamily 1 group I member 2 (Homo sapiens) (UniProt O75469); assay: Human pregnane X receptor (PXR) small molecule agonists, qHTS assay (AID 1346982); note: nearly all actives have a fitted effect of over 35% in size; note: potency is the fitted concentration of half-maximal effect
Summary of the method: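 Reporter HepG2 cells expressing PXR-Luc are cultured in charcoal-stripped FBS (5%), treated with compounds for 24 hr at 37 C, and assayed by ONE-Glo luminescence after 30 min at room temperature.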

[7] = target: Cytochrome P450 2C19 (Homo sapiens) (UniProt P33261); assay: Cytochrome P450 Family 2 Subfamily C Member 19 (CYP2C19) small molecule antagonists: luciferase reporter qHTS assay (AID 1671197); note: nearly all actives have a fitted effect of over 65% in size; note: potency is the fitted concentration of half-maximal effect
Summary of the method: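 Inhibition of CYP2C19 was scored from loss of luminescence in a P450-Glo proluciferin substrate assay, NADPH-started and run 1 h at 37C, with ketoconazole as positive control.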

[8] = target: Cytochrome P450 2C9 (Homo sapiens) (UniProt P11712); assay: Cytochrome P450 Family 2 Subfamily C Member 9 (CYP2C9) small molecule antagonists: luciferase reporter qHTS assay (AID 1671198); note: nearly all actives have a fitted effect of over 50% in size; note: potency is the fitted concentration of half-maximal effect
Summary of the method: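 Enzyme-substrate mix preincubated with compound 10 min at room temperature; reaction started with NADPH regeneration solution, 1 h 37C. Luminescent luciferin product read after 20 min detection reagent.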

[9] = target: Cytochrome P450 1A2 (Homo sapiens) (UniProt P05177); assay: Cytochrome P450 Family 1 Subfamily A Member 2 (CYP1A2) small molecule antagonists: luciferase reporter qHTS assay (AID 1671199); note: nearly all actives have a fitted effect of over 50% in size; note: potency is the fitted concentration of half-maximal effect
Summary of the method: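 Steps: enzyme-substrate mix dispensed; test compounds and furafylline control pinned in; 10 min room temperature; NADPH regeneration solution added, 1 h; reaction stopped with luciferin detection reagent; luminescence read after 20 min.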

[10] = Human pregnane X receptor (PXR) small molecule agonists, qHTS cell viability counter screen (AID 1346977); note: nearly all actives have a fitted effect of over 50% in size; note: potency is the fitted concentration of half-maximal effect
Summary of the method: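 Fluorescence read-out (CellTiter-Fluor) of viability in PXR-Luc HepG2 cells, multiplexed with the luciferase agonist read. Compounds in DMSO added after 5hr plating; 24hr total exposure at 37C, 5% CO2.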

[11] = target: Nuclear receptor subfamily 1 group I member 2 (Rattus norvegicus) (UniProt Q9R1A7); assay: Rat pregnane X receptor (rPXR) activation by small molecules, qHTS assay (AID 1346983); details: rPXR luciferase reporter cells, One-Glo luminescence, 24 h; max activation: stronger effect = higher value; note: nearly all actives have a fitted effect of over 20% in size
Summary of the method: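 Luminescent readout (One-Glo luciferase, 30 min room temperature) followed 24 hr compound treatment at 37 C of rPXR cells plated 2,000 per well and preincubated 5hr; qHTS format with compounds delivered in DMSO.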

[12] = target: Nuclear receptor subfamily 1 group I member 2 (Homo sapiens) (UniProt O75469); assay: CYP3A4 induction through human pregnane X receptor (PXR) by small molecules, qHTS assay (AID 1346984); note: nearly all actives have a fitted effect of over 40% in size; note: potency is the fitted concentration of half-maximal effect
Summary of the method: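 Induction measured in HepG2-based DPX-2 cells co-expressing human PXR and a CYP3A4 promoter-driven luciferase. After a 24-hour compound exposure, cells received CYP3A4 luciferin substrate at 3uM final for 3 hours, and light output was then recorded.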

[13] = target: Nuclear receptor subfamily 1 group I member 2 (Homo sapiens) (UniProt O75469); assay: Human pregnane X receptor (PXR) activation by small molecules, qHTS assay (AID 1346985); note: nearly all actives have a fitted effect of over 40% in size; note: potency is the fitted concentration of half-maximal effect
Summary of the method: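 DPX-2 cells (HepG2 co-transfected with a PXR response element and a CYP3A4-promoter luciferase construct) were seeded at 2,000 per well, rested 5 hr at 37C, then exposed to DMSO-dissolved compounds for 24 hr. Activation was read as luciferase luminescence.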

[14] = target: Cytochrome P450 2D6 (Homo sapiens) (UniProt P10635); assay: Cytochrome P450 Family 2 Subfamily D Member 6 (CYP2D6) small molecule antagonists: luciferase reporter qHTS assay (AID 1671196); note: nearly all actives have a fitted effect of over 50% in size; note: potency is the fitted concentration of half-maximal effect
Summary of the method: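 Test chemicals meet CYP2D6 plus proluciferin substrate (10 min, RT); NADPH regenerating solution then drives turnover for 1 h. Detection reagent halts the reaction; luminescence measured after 20 min.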

[15] = target: Voltage-gated inwardly rectifying potassium channel KCNH2 (Homo sapiens) (UniProt Q12809); assay: Human Ether-a-go-go-Related Gene (hERG) channel small molecule antagonists: fluorescence cell-based qHTS assay (AID 1671200); note: nearly all actives have a fitted effect of over 50% in size; note: potency is the fitted concentration of half-maximal effect
Summary of the method: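 Read-out: thallium influx as a surrogate for potassium, tracked as fluorescence (480 nm ex/540 nm em) every second for 2 min after Stimulus Buffer addition in dye-loaded hERG-U2OS cells.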

[16] = target: Cytochrome P450 3A4 (Homo sapiens) (UniProt P08684); assay: Cytochrome P450 Family 3 Subfamily A Member 4 (CYP3A4) small molecule antagonists: luciferase reporter qHTS assay (AID 1671201); note: nearly all actives have a fitted effect of over 50% in size; note: potency is the fitted concentration of half-maximal effect
Summary of the method: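 Luminescent readout (RLU) proportional to CYP3A4 activity, from luciferin generated off a proluciferin substrate. Enzyme–substrate mix plus compound 10 min at room temp, NADPH regeneration 1 h, detection reagent 20 min.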
% is set by controls: 0 for no effect and ±100 for the full control effect.

Cytochrome P450 2D6 (Homo sapiens), sequence (P10635 whole entry, looked up): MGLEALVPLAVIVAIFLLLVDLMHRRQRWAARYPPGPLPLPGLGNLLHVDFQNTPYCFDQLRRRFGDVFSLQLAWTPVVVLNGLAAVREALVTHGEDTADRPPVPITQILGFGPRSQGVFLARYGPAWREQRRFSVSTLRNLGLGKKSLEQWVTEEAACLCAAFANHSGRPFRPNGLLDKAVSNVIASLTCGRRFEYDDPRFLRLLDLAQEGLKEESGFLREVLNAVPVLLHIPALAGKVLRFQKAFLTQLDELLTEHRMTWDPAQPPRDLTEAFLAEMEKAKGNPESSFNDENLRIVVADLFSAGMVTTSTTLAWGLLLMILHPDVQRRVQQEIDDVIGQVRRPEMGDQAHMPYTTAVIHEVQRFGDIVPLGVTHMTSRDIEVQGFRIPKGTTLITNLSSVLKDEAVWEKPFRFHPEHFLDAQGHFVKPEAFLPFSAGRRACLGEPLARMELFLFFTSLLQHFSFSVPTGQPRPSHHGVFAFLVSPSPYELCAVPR
Cytochrome P450 2C19 (Homo sapiens), sequence (P33261 whole entry, looked up): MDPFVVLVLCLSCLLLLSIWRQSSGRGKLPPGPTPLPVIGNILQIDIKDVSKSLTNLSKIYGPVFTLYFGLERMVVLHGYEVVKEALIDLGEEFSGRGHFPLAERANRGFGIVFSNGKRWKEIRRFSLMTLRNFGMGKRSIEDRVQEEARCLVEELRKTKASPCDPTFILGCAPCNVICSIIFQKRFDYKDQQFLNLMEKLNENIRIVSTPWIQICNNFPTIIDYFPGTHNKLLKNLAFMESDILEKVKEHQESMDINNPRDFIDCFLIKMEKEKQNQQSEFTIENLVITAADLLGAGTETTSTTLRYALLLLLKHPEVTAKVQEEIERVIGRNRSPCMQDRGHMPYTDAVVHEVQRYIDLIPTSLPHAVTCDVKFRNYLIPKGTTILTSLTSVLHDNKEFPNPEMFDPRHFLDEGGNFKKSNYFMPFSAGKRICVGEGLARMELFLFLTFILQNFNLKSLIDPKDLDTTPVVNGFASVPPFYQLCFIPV
Nuclear receptor subfamily 1 group I member 2 (Homo sapiens), sequence (O75469 whole entry, looked up): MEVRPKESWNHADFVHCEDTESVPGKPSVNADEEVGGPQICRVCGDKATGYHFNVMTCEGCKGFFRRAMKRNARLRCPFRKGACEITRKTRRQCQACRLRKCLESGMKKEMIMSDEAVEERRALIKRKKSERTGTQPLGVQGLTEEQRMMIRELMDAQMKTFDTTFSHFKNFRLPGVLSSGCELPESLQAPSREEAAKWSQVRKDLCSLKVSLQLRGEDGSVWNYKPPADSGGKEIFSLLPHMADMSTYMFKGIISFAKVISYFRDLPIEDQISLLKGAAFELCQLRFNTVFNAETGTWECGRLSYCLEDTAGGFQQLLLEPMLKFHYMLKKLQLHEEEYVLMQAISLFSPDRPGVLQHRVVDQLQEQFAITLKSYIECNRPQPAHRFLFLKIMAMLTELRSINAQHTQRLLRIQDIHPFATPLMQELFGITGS
Cytochrome P450 2C9 (Homo sapiens), sequence (P11712 whole entry, looked up): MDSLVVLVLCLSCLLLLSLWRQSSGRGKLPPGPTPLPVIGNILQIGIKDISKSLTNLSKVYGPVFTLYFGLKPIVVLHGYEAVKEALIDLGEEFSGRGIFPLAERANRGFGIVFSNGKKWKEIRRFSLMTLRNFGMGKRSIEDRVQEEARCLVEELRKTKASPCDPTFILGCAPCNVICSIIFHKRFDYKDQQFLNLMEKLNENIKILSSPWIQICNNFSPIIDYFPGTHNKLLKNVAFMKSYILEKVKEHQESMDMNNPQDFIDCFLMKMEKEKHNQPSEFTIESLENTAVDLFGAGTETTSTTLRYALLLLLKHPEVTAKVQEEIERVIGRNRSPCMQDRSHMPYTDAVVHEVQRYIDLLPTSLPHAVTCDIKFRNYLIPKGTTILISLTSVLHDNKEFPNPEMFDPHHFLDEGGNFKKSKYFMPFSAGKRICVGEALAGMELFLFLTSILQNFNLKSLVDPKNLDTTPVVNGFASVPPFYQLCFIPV
Cytochrome P450 1A2 (Homo sapiens), sequence (P05177 whole entry, looked up): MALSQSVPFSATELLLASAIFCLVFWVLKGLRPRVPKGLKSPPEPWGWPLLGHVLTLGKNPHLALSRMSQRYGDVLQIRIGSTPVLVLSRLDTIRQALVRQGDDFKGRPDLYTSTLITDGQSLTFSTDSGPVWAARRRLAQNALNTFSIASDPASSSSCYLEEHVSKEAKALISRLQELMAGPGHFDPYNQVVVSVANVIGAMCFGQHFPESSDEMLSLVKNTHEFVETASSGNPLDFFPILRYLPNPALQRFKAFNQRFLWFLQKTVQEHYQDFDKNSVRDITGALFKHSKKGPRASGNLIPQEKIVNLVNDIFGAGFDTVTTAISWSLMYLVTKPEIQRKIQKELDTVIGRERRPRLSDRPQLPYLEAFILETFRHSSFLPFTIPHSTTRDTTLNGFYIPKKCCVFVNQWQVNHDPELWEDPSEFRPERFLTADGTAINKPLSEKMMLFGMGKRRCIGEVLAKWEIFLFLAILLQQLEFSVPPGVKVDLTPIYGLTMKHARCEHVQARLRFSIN
Cytochrome P450 3A4 (Homo sapiens), sequence (P08684 whole entry, looked up): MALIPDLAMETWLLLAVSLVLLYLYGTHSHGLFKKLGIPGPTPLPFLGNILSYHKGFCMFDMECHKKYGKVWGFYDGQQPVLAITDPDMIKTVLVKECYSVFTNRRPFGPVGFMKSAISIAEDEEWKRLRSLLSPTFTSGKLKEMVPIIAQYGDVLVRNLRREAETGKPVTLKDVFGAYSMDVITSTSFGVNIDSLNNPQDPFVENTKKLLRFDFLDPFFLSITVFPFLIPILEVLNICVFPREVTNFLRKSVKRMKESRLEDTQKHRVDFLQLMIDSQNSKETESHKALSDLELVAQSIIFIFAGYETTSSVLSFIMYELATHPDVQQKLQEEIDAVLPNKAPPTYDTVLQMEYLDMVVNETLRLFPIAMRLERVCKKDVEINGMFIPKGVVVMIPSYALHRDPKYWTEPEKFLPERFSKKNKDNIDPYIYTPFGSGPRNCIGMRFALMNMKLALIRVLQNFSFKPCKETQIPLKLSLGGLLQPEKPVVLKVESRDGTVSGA
Voltage-gated inwardly rectifying potassium channel KCNH2 (Homo sapiens), sequence (Q12809 whole entry, looked up): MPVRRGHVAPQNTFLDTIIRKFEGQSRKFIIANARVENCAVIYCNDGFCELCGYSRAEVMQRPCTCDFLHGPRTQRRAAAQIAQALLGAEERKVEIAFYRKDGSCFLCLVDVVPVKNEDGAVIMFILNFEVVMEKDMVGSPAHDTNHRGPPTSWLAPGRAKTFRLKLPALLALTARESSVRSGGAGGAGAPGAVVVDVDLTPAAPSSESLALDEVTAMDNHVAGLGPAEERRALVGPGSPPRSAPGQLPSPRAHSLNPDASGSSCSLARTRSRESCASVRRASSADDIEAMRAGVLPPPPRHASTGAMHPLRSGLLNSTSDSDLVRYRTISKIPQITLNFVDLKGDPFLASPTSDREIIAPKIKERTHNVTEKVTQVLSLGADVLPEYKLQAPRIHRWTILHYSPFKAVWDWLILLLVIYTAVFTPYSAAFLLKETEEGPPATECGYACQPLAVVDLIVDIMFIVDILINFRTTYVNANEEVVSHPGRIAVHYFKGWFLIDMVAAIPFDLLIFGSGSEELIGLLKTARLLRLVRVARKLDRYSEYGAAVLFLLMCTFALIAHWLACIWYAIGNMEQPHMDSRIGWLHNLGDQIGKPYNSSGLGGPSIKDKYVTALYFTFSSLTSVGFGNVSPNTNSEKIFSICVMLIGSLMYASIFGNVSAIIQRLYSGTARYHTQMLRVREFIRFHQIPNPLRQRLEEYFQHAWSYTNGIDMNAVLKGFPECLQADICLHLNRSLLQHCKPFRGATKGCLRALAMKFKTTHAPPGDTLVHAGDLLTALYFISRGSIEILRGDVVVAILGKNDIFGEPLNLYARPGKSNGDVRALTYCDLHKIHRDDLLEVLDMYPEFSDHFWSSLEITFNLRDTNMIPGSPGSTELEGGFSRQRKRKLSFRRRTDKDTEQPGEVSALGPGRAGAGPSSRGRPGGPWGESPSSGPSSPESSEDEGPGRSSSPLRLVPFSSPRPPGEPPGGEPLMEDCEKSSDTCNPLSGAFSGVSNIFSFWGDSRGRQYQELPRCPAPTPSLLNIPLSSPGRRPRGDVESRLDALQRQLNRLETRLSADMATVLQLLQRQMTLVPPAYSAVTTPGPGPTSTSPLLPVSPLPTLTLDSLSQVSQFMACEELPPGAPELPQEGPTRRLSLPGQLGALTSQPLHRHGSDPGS
Nuclear receptor subfamily 1 group I member 2 (Rattus norvegicus), sequence (Q9R1A7 whole entry, looked up): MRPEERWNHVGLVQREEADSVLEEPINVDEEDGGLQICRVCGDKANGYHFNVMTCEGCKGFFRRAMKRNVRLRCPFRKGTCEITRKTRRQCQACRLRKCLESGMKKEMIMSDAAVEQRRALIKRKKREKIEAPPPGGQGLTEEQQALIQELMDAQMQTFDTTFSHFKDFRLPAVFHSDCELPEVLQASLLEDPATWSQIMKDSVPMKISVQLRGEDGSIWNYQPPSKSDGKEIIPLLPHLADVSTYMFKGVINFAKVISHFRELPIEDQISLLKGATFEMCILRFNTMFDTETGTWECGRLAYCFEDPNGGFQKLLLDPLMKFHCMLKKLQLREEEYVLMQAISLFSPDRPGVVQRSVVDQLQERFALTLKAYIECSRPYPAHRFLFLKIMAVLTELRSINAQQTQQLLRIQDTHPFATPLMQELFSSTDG
Thyrotropin-releasing hormone receptor (Homo sapiens), sequence (P34981 whole entry, looked up): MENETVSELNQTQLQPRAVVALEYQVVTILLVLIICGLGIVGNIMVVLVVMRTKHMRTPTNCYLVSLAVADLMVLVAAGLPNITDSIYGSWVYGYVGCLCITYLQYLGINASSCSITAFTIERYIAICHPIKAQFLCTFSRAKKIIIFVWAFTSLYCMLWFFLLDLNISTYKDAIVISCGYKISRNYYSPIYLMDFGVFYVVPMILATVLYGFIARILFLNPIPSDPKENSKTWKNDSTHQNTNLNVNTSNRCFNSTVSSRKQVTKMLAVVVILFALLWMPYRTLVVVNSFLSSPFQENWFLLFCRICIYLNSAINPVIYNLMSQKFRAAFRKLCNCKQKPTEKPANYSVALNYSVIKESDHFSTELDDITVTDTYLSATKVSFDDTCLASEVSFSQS

CC1CC(=O)NN=C1c1ccc(NCC(C)(C)NCC(O)COc2cc(Cl)ccc2C#N)cc1 (stereo not drawn)
active: Potency [6] 26.6 µM | Potency [7] 13.8 µM | Potency [8] 12.3 µM
inactive: Potency [1] | Potency [2] | Potency [3] | outcome [4] | Potency [5] | Potency [9]

CCc1c2c(nc3ccc(OC(=O)N4CCC(N5CCCCC5)CC4)cc13)-c1cc3c(c(=O)n1C2)COC(=O)[C@]3(O)CC
inactive: Potency [1] | Potency [10] | Potency [3] | outcome [4] | Potency [6] | max activation [11] -2.7% | Potency [12] | Potency [13] | Potency [14] | Potency [7] | Potency [8] | Potency [9] | Potency [15] | Potency [16]

CCCCCCCCCCCCCCC[C@H](O)[C@@H](N)CO
inactive: Potency [1] | Potency [10] | Potency [3] | outcome [4] | Potency [5] | Potency [6] | max activation [11] 0.49% | Potency [12] | Potency [13] | Potency [7] | Potency [8] | Potency [9] | Potency [15] | Potency [16]

Cc1nc2ccccn2c(=O)c1CCN1CCC(C(=O)c2ccc(F)cc2)CC1
inactive: Potency [1] | Potency [2] | Potency [3] | outcome [4] | Potency [5] | Potency [6] | Potency [7] | Potency [8] | Potency [9] | Potency [16]
active: Potency [15] 9.52 µM

CCOC(=N)CC(=O)OCC
active: Potency [9] 39.9 µM
inactive: Potency [1] | Potency [10] | Potency [2] | outcome [4] | Potency [5] | Potency [6] | Potency [7] | Potency [8] | Potency [15] | Potency [16]

N#C/C(=C1/SC[C@@H](c2ccc(Cl)cc2Cl)S1)n1ccnc1
active: Potency [14] 0.219 µM | Potency [7] 0.389 µM | Potency [8] 0.389 µM | Potency [9] 0.288 µM | Potency [15] 3.01 µM
inactive: Potency [1] | Potency [2] | outcome [4] | Potency [5] | Potency [6]

Cc1ccc(S)cc1
inactive: Potency [1] | Potency [10] | Potency [2] | Potency [6] | Potency [14] | Potency [15] | Potency [16]
active: Potency [7] 39.9 µM | Potency [8] 35.6 µM | Potency [9] 31.7 µM

CCN(Cc1cccc(S(=O)(=O)O)c1)c1ccc(C(=C2C=CC(=[N+](CC)Cc3cccc(S(=O)(=O)[O-])c3)C=C2)c2ccccc2)cc1
active: Potency [7] 62.8 µM | Potency [8] 28 µM
inactive: Potency [1] | Potency [10] | Potency [2] | outcome [4] | Potency [6] | Potency [9] | Potency [15]

OC(CCCN1CCCCC1)(c1ccccc1)c1ccccc1
inactive: Potency [1] | Potency [2] | outcome [4] | Potency [5] | Potency [6] | Potency [8] | Potency [9] | Potency [15]

COc1cc2ncnc(Nc3ccc(F)c(Cl)c3)c2cc1OCCCN1CCOCC1
active: Potency [10] 23.7 µM | Potency [3] 29.8 µM | Potency [14] 13.8 µM | Potency [7] 38.9 µM
inactive: Potency [1] | Potency [6] | max activation [11] -4.52% | Potency [8] | Potency [9] | Potency [15]

CCCCN(CCCC)CCCOC(=O)c1ccc(N)cc1
active: Potency [14] 0.0219 µM | Potency [15] 9.52 µM
inactive: Potency [1] | Potency [2] | Potency [3] | outcome [4] | Potency [5] | Potency [6] | max activation [11] 0.416% | Potency [12] | Potency [13] | Potency [8] | Potency [9] | Potency [16]

CN1CCN(CCCN2c3ccccc3Sc3ccc(S(=O)(=O)N(C)C)cc32)CC1
active: Potency [10] 26.6 µM | Potency [3] 26.6 µM | Potency [14] 15.5 µM | Potency [15] 5.35 µM
inactive: Potency [1] | outcome [4] | max activation [11] 4.5% | Potency [13] | Potency [7] | Potency [9]

CC(=N\O)/C(C)=N/O
inactive: Potency [1] | Potency [10] | Potency [2] | outcome [4] | Potency [6] | Potency [8] | Potency [15] | Potency [16]
active: Potency [9] 35.6 µM

CC(C)(C)CC(C)(C)c1ccc(OCCO)cc1
inactive: Potency [1] | outcome [4] | max activation [11] -7.23% | Potency [13] | Potency [14] | Potency [9]
active: Potency [10] 27.1 µM | Potency [3] 54.2 µM | Potency [5] 48.3 µM | Potency [6] 15.3 µM | Potency [12] 3.55 µM | Potency [7] 79.2 µM | Potency [8] 31.5 µM | Potency [16] 17.7 µM

O=C(c1ccc(O)cc1)c1ccc(Cl)cc1
inactive: Potency [1] | Potency [2] | outcome [4] | Potency [5] | Potency [15]
active: Potency [6] 24.9 µM | Potency [7] 18.2 µM | Potency [8] 25.7 µM | Potency [9] 18.2 µM

O=C(CCCN1CCC(O)(c2ccc(Br)cc2)CC1)c1ccc(F)cc1
inactive: Potency [1] | Potency [10] | Potency [3] | outcome [4] | max activation [11] -1.43% | Potency [7] | Potency [8] | Potency [9] | Potency [16]
active: Potency [12] 11.2 µM | Potency [13] 11.2 µM | Potency [14] 2.45 µM | Potency [15] 0.239 µM

Cc1cc(OI)c(C(C)C)cc1-c1cc(C(C)C)c(OI)cc1C
inactive: Potency [1] | Potency [10] | Potency [2] | Potency [5] | max activation [11] 0.407% | Potency [14] | Potency [15] | Potency [16]
active: Potency [6] 29.8 µM | Potency [13] 15.8 µM | Potency [7] 8.71 µM | Potency [8] 17.4 µM

CCC(=O)Oc1ccc(/C(CC)=C(\CC)c2ccc(OC(=O)CC)cc2)cc1
active: Potency [3] 61.1 µM
inactive: Potency [1] | Potency [2] | outcome [4] | Potency [5] | Potency [14] | Potency [7] | Potency [8] | Potency [9] | Potency [15] | Potency [16]
